High-throughput results (PubChem)
The list is not random: actives were taken first. Their share in the collection is about 19%.
HT1080 IDH1KD tx: toxicity to HT-1080 IDH1 knockdown cells (counter line) | HT-1080 IDH1 knockdown viability, ATP luminescence, 48 h | Potency, µM (doses to about 46.1 µM), actives largely listed as cytotoxic | hit rate 2% among 360,000 | AID 686971
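Using the IDH1-knockdown HT-1080 line run in the same batch and compound series as the NT line, viability after 48 h at 37 °C was determined by CellTiter-Glo luminescence and expressed as % activity.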
DT40 TDP1 CPT: DT40-hTDP1 cell growth loss with CPT; Potency, µM (top dose mostly 46.2 µM), usual class: inhibitors; hit rate 12% among 420,000; AID 686979; chicken DT40 Tdp1-/-;hTDP1 cells + 20 nM CPT, ATP luminescence, 48 h; further: nearly all actives have a fitted effect of over 55% in size
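Chicken DT40 Tdp1-/- cells complemented with human TDP1, 400 cells/well, exposed to compounds plus 20 nM camptothecin for at least 48 h at 37 C; viability read as ATP content by CellTiter-Glo luminescence.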
IL1B secr inh: inflammasome signaling inhibition, IL-1 beta readout; THP-1 LPS/ATP IL-1B secretion, AlphaLISA, 16 h; active compounds read low; activity change, % at 57.5 µM; AID 743279; hit rate 4.7% among 360,000; in the data active means activity change below about -50%; inconclusive means mostly about -30% to -49%
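Secreted IL-1B measured by AlphaLISA bead assay after 16 h compound exposure of THP-1 cells; compounds (final up to 57.5 uM) added 1 h before LPS (250 ng/mL) and ATP (1.25 mM) stimulation; lower signal means less secretion.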
DT40 TDP1 no CPT: qHTS for Inhibitors of human tyrosyl-DNA phosphodiesterase 1 (TDP1): qHTS in cells in absence of CPT. DT40 Tdp1-/- hTDP1 cells, no CPT, ATP luminescence, 48 h. Potency, µM (series often up to 46.2 µM), actives largely listed as inhibitors. hit rate 15% among 420,000; further: nearly all actives have a fitted effect of over 55% in size
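Readout: luminescence from CellTiter-Glo after 30 min in the dark at RT. Cells: DT40 Tdp1-/- with stable hTDP1, 400/well. Exposure: compounds alone, ≥48 hr, 37 °C.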
HT1080-NT tox: kills 2HG-producing HT-1080-NT fibrosarcoma cells; HT-1080-NT fibrosarcoma viability, CellTiter-Glo ATP luminescence, 48 h; Potency, µM (series often up to 46.1 µM), actives largely listed as cytotoxic; hit rate 1.6% among 360,000; AID 686970;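 further: NT is the 2HG producing partner of a matched IDH1 knockdown line; nearly all actives have a fitted effect of over 55% in size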
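HT-1080-NT fibrosarcoma cells (2HG-overproducing), 750 cells/well in RPMI with 5% FBS, dosed after 2 h and incubated 48 h at 37C. CellTiter-Glo luminescence normalized to DMSO and no-cell wells; concentration-response curves fitted and classed.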
uPA generation: cell surface uPA generation inhibition | cell surface uPA generation assay, qHTS | Potency, µM (series often up to 38.3 µM), most hits filed as inhibitors | hit rate 0.31% among 330,000 | AID 540303; active means well fitted inhibition curve with a large enough effect; inconclusive means small, poorly fitted or top-dose-only effect; inactive means no such curve, though single readings can be large or run the other way; tested in mouse RAW 264.7 cells; further: nearly all actives have a fitted effect of over 55% in size
Hits are given with their value; 0 = inactive; ? = inconclusive; - = no result given. Unless noted, the call rests on the fitted dose curve; in most records, active means well fitted curve in the direction sought with a large enough effect; inconclusive means small, poorly fitted or top-dose-only effect, or another doubt; inactive means no such curve, though single readings can be large; an effect the other way counts as inactive or inconclusive.

SMILES | HT1080 IDH1KD tx | DT40 TDP1 CPT | IL1B secr inh | DT40 TDP1 no CPT | HT1080-NT tox | uPA generation
CC(=O)N1CCN(c2ccccc2NC(=O)COc2cc(C)ccc2C(C)C)CC1 | ? | ? | ? | ? | ? | 0
O=C(NNC(=O)c1ccccc1OCc1ccc(F)cc1)c1ccccc1O | ? | 6.5µM | 0 | 5.2µM | 0 | ?
Cc1nn(-c2ccccc2)c(N2CCCC2)c1/C=N/Nc1ccc(S(N)(=O)=O)cc1[N+](=O)[O-] | 0 | 16.4µM | 0 | 14.6µM | 0 | 0
N=C1SCC(=O)N1c1ccccc1Cl | 0 | 0 | 0 | 0 | 0 | 0
CCCn1c(CCC(=O)O)nc2cc(S(=O)(=O)N3CCCC3)ccc21 | 0 | 0 | 0 | 0 | 0 | 0
Cc1ccc(C2=NS(=O)(=O)N(C)C(C(=O)NC3CCCCC3)=C2)cc1 | 0 | 0 | 0 | 0 | 0 | 0
O=C(NCCc1ccc(O)c(O)c1)C1COc2ccccc2O1 (centres undefined) | ? | 13µM | 0 | ? | 0 | 0
CCCOc1ccc2oc(=O)c3c(c2c1)CCCN3C(=O)CN(C)Cc1ccccc1 | 0 | ? | 0 | 21µM | 0 | 0
COc1cc(-c2nc3ccc(C)cn3c2Nc2ccc3c(c2)OCCO3)ccc1O | ? | ? | ? | ? | ? | 0
O=C(NCCc1csc(-c2cccnc2)n1)c1ccc(Br)o1 | 0 | ? | 0 | 18.4µM | 0 | 0
Cc1[nH]c(C)c(C(=O)/C=C/c2ccc([N+](=O)[O-])cc2)c1C | 11.6µM | 16.4µM | -97.4 | 23.1µM | ? | ?
COc1cc(OC)c(C2=NOC(C(=O)NCc3cccnc3)C2)cc1Cl (centres undefined) | ? | ? | 0 | 15µM | ? | 10µM
Cc1ccc(S(=O)(=O)N2CCC(N3CCN(Cc4ccccc4)C(=O)C3=O)CC2)cc1C | - | 0 | - | ? | - | -
CC(C)=C1SC(N2CCN(c3ccc(C)cc3)CC2)=NC1=O | 0 | ? | 0 | ? | 0 | 0
COc1ccc(N2CCC(CNC(=O)Nc3ccc(OC)cc3OC)C2)cc1 (centres undefined) | 0 | ? | 0 | 0 | 0 | 0
COc1ccccc1-c1noc2ncnc(Nc3cccc(C)c3C)c12 | 0 | ? | 0 | ? | 0 | 0
COc1ccc(-c2nc3cccc(C)n3c2Nc2ccc(C)cc2)cc1 | 0 | 20µM | - | 12.6µM | 0 | -
CCn1c(=O)cc(SCC(=O)NCCc2ccc(OC)cc2OC)c2ccccc21 | - | ? | - | 23µM | - | -
Cc1c(C)n(Cc2ccccc2)c2ccc(C(=O)NC(C)c3ccccc3)cc12 (centres undefined) | - | 16.4µM | - | 16.4µM | - | -
Cc1ccc(CS(=O)(=O)Cc2ccc(C(=O)NCCc3ccc(Cl)cc3)o2)cc1 | - | 0 | - | 0 | - | -
CCOc1ccccc1Nc1cc2n(c(=O)n1)CCc1cc(OC)c(OC)cc1-2 | 0 | ? | 0 | 15µM | 0 | 0
C/C(=N\NC(=O)C1CC1)c1ccccc1O | 0 | 0 | 0 | 0 | 0 | 0
CC12CCC(=O)C=C1CCC1C2C(O)CC2(C)C1CCC2(O)C(=O)CO (centres undefined) | 0 | 0 | ? | ? | 0 | 0
O=C(CSC1=NC(=O)C(c2ccccc2)C(=O)N1)Nc1ccccc1[N+](=O)[O-] (centres undefined) | 0 | 0 | 0 | 0 | 0 | 0
NC(N)=NC(N)=Nc1ccc(SC(F)(F)F)cc1 | 0 | 10µM | 0 | 9.2µM | 0 | 0
SMILES | HT1080 IDH1KD tx | DT40 TDP1 CPT | IL1B secr inh | DT40 TDP1 no CPT | HT1080-NT tox | uPA generation
CC(C)C1Cc2c(sc3ncnc(NN)c23)CO1 (centres undefined) | 0 | 8.2µM | 0 | 12µM | 0 | 0
c1ccc2c(c1)ccc1nnnn12 | 0 | 0 | 0 | 0 | 0 | 0
COc1ccc(-n2nc(C(=O)Nc3ccc(C)cn3)c3c4ccccc4n(C)c3c2=O)cc1Cl | - | 0 | - | 0 | - | -
O=C1CCC(C(=O)N2CCN(c3cnccn3)CC2)CN1CCc1cccc(F)c1 (centres undefined) | 0 | 0 | 0 | 0 | 0 | 0
CN(C1CCCCC1)S(=O)(=O)c1ccc(S(=O)(=O)N(CC(=O)Nc2ccccc2)C2CC2)cc1 | 0 | ? | 0 | 23µM | 0 | 0
COc1ccc(-c2ccc(SCC(=O)Nc3cccc(C(C)=O)c3)nn2)cc1OC | 0 | 13µM | -86 | 18µM | 0 | 0
CN(Cc1nc(-c2ccncc2)no1)S(=O)(=O)c1ccc(Cl)cc1 | 0 | ? | 0 | ? | 0 | 0
Cc1ccc(CNC(=O)CN2C(=O)CSc3ccc(S(=O)(=O)N4CCCC4)cc32)cc1 | - | 0 | - | ? | - | -
c1ccc(-c2nnc3sc(CN4CCc5ccccc54)cn23)cc1 | - | 21µM | 0 | ? | - | ?
COc1ccc(N2CCN(C(=O)Cc3ncc(C(F)(F)F)cc3Cl)CC2)cc1 | 0 | 0 | 0 | ? | 0 | 0
Brc1cccc(C=Nc2cccc3ncccc23)c1 | 0 | 0 | 0 | 0 | 0 | 0
CC(C)(C)SCCNS(=O)(=O)c1ccc(F)cc1 | 0 | 0 | 0 | ? | 0 | 0
COc1cc(C(=O)/C=C/c2cccnc2)c([N+](=O)[O-])cc1OC | ? | 5.2µM | -100 | 5.8µM | ? | 8.9µM
O=C1CCc2cc(S(=O)(=O)N3CCCCC3)cc3c2N1CCC3 | 0 | 0 | 0 | 0 | 0 | 0
COc1ccc(C(=O)C(CN2CCOCC2)c2ccccc2)cc1F (centres undefined) | 12µM | 4.1µM | -101 | 2.6µM | ? | 0
CCOCCCNC(=O)c1c(NC(=O)c2cc(=O)c3ccccc3o2)sc2c1CCC2 | - | 0 | - | 0 | - | -
O=C(COc1cccc(C(F)(F)F)c1)Nc1cccc(S(=O)(=O)NC2=NCCCCC2)c1 | 0 | 23.1µM | 0 | 25.9µM | 0 | ?
O=C(c1ccc(S(=O)(=O)c2cccc(Cl)c2)c([N+](=O)[O-])c1)N1CCN(Cc2ccccc2)CC1 | ? | 3.66µM | -98.9 | 5.8µM | 8.2µM | 0
O=C(c1ccc2c(c1)N(Cc1ccccc1F)C(=O)c1ccccc1S2(=O)=O)N1CCCC1 | 0 | ? | 0 | 23µM | 0 | 0
Cc1ccccc1OCCCN1C(=O)C(=O)c2cccc(C)c21 | ? | 2.59µM | 0 | 1.84µM | ? | ?
Cc1ccc(NC(=O)C2(C)CCN2C(=O)C2(c3ccc(Cl)cc3)CC2)cc1 (centres undefined) | 0 | 15µM | 0 | 18µM | 0 | -
C=CCN(CC=C)Cc1cc(=O)oc2cc(OC)ccc12 | 0 | ? | 0 | ? | 0 | -
CN(C)CCCNc1cc(N2CCN(C3CCCCC3)CC2)c2noc3c2c1C(=O)c1ccccc1-3 | - | 23µM | - | 21µM | - | -
Cc1ccc(N2CC(NC(=O)C3CCCCC3)CC2=O)cc1C (centres undefined) | - | 0 | - | 0 | - | -
CCOC(=O)CNC(=O)C1CCN(S(=O)(=O)c2ccc(-c3nn[nH]n3)cc2)CC1 | 0 | 0 | 0 | 0 | 0 | 0
O=C(Nc1cccc(Oc2ccccc2)c1)C1Cc2c(-c3ccccc3)ccnc2O1 (centres undefined) | 0 | 23µM | ? | ? | 0 | -
